Source: PubChem BioAssay AID1159580 (chemical genetic matrix, 2015)
The campaign covered roughly 5,500 compounds. About 2,000 (36%) were called active. Inconclusive results (about 18%) are left out. Rule as the data show it: active = normalized growth mostly below about 0.91 (no sharp cut-off); inconclusive = no clear call, values can overlap the other calls; inactive = mostly above about 0.92. The list shows a part of the results.

Assay: chemical genetic growth profiling, strain panel (AID 1159580);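 also: tested at 20 µM; growth read once vehicle control cultures reached saturation at 30 °C; 1 = growth at the plate median or of vehicle wells; lower values mean less growth of the strain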
Conditions: S. cerevisiae deletion strains, growth OD

Measured: normalized growth

CN1CCC(=C2c3ccccc3C=Cc3ccccc32)CC1
inactive: locus YAL013W, strain DEP1, stronger effect = lower value 0.966 | locus YAL040C, strain CLN3, stronger effect = lower value 0.99 | locus YCL061C, strain MRC1 (second series), stronger effect = lower value 0.99 | locus YDR150W, strain NUM1, stronger effect = lower value 1 | locus YDR363W, strain ESC2, stronger effect = lower value 1 | locus YER002W, strain NOP16, stronger effect = lower value 0.995 | locus YGR078C, strain PAC10, stronger effect = lower value 1 | locus YGR229C, strain SMI1, stronger effect = lower value 0.959 | locus YHR030C, strain SLT2, stronger effect = lower value 0.965 | locus YHR079C, strain IRE1, stronger effect = lower value 0.967 | locus YJL095W, strain BCK1, stronger effect = lower value 0.968 | locus YJR066W, strain TOR1, stronger effect = lower value 0.942 | locus YLR113W, strain HOG1, stronger effect = lower value 0.942 | locus YMR307W, strain GAS1, stronger effect = lower value 1.01 | locus YNL175C, strain NOP13, stronger effect = lower value 0.986 | locus YNL183C, strain NPR1, stronger effect = lower value 0.914 | locus YNL197C, strain WHI3, stronger effect = lower value 1.01 | locus YNL224C, strain SQS1, stronger effect = lower value 0.995 | locus YNL322C, strain KRE1, stronger effect = lower value 0.993 | locus YOR083W, strain WHI5 (second series), stronger effect = lower value 1.01 | locus YOR231W, strain MKK1, stronger effect = lower value 0.965 | locus YPL055C, strain LGE1, stronger effect = lower value 0.973 | locus YPL256C, strain CLN2, stronger effect = lower value 0.932
